Laboratory results: PubChem BioAssay AID1159580 (chemical genetic matrix, 2015)
Among all 5,500 compounds or so, about 2,000 (36%) were called active. About 18% were inconclusive and are not listed. Rule as the data show it: active = normalized growth mostly below about 0.91 (no sharp cut-off); inconclusive = no clear call, values can overlap the other calls; inactive = mostly above about 0.92. The list shows a part of the results.

Assay: chemical genetic growth profiling, strain panel (AID 1159580);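 also: tested at 20 µM; growth read once vehicle control cultures reached saturation at 30 °C; 1 = growth at the plate median or of vehicle wells; lower values mean less growth of the strain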
Conditions: S. cerevisiae deletion strains, growth OD
[1] = locus YAL013W, strain DEP1, active compounds read low
[2] = locus YBR229C, strain ROT2, active compounds read low
[3] = locus YDL101C, strain DUN1, active compounds read low
[4] = locus YDL134C, strain PPH21, active compounds read low
[5] = locus YDR150W, strain NUM1, active compounds read low
[6] = locus YEL061C, strain CIN8, active compounds read low
[7] = locus YGR078C, strain PAC10, active compounds read low
[8] = locus YHR030C, strain SLT2, active compounds read low
[9] = locus YHR087W, strain rtc3, active compounds read low
[10] = locus YJR043C, strain POL32, active compounds read low
[11] = locus YJR075W, strain HOC1, active compounds read low
[12] = locus YLR039C, strain RIC1, active compounds read low
[13] = locus YLR058C, strain SHM2 (second series), active compounds read low
[14] = locus YLR085C, strain ARP6, active compounds read low
[15] = locus YLR262C, strain YPT6, active compounds read low
[16] = locus YML094W, strain GIM5, active compounds read low
[17] = locus YMR219W, strain ESC1, active compounds read low
[18] = locus YMR263W, strain SAP30, active compounds read low
[19] = locus YNL153C, strain GIM3, active compounds read low
[20] = locus YNL298W, strain CLA4 (second series), active compounds read low
[21] = locus YNL322C, strain KRE1, active compounds read low
[22] = locus YNR030W, strain Alg12, active compounds read low
[23] = locus YPL055C, strain LGE1, active compounds read low
[24] = locus YPL241C, strain CIN2, active compounds read low
[25] = locus YPR135W, strain CTF4, active compounds read low

Measured: normalized growth

N#Cc1c(Cl)cccc1N1CCCC1
inactive: [2] 0.935 | [4] 0.98 | [5] 0.85 | [13] 0.952 | [14] 0.791 | [18] 0.915 | locus YNL128W, strain TEP1, active compounds read low 0.922 | [25] 0.769
active: [1] 0.877 | [3] 0.87 | [6] 0.891 | [7] 0.851 | [8] 0.615 | [9] 0.886 | [10] 0.861 | [11] 0.801 | [12] 0.576 | [15] 0.567 | [16] 0.779 | [17] 0.931 | [19] 0.833 | [20] 0.762 | [21] 0.929 | [22] 0.83 | locus YOL006C, strain TOP1, active compounds read low 0.473 | [23] 0.776 | [24] 0.815

N#Cc1c(Cl)cccc1N1CCC(C(=O)NC(=O)Nc2ccc(Cl)cc2)CC1
inactive: [1] 0.998 | [2] 1.01 | [3] 1 | [4] 1.03 | [5] 1.04 | [6] 1.01 | [7] 1.01 | [8] 1.04 | [9] 1.02 | locus YJL187C, strain SWE1, active compounds read low 1.01 | [10] 1 | [11] 1.05 | [12] 1.01 | [13] 1.03 | [14] 1.07 | [15] 0.998 | [16] 1.04 | [17] 1.02 | [18] 1.01 | locus YMR307W, strain GAS1, active compounds read low 1.03 | [19] 1.01 | [20] 1.02 | [21] 1.01 | [22] 1.03 | [23] 1.1 | [24] 1.01 | [25] 1.04
